Assay [1] has as its target Estrogen-related receptor gamma (Homo sapiens) (UniProt P62508). In words: ATG_ERRg_TRANS: Attagene TRANS-FACTORIAL HepG2 Assay for human Estrogen-Related Receptor gamma (ERRg) (AID 2282977; active = hit-call score of the fitted dose curve at least 0.9, where 1 is the maximum;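 also: hits increase reporter signal over DMSO so potencies reflect activators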). The conditions noted are these: HepG2 Attagene TRANS reporter, ERRg transactivation. An outline of the steps:
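Readout: fluorescent reporter-mRNA fragments resolved by capillary electrophoresis after RT-PCR and HpaI cut. Cells: transiently transfected HepG2 carrying GAL4-UAS reporters driven by exogenous NR-Gal4 chimeras, dosed 24 h. Activity fitted upward relative to DMSO baseline.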

The target in assay [2] is Glucocorticoid receptor (Homo sapiens) (UniProt P04150). Briefly: ATG_GR_TRANS: Attagene TRANS-FACTORIAL HepG2 Assay for human Glucocorticoid Receptor (GR) (AID 2282978; active = hit-call score of the fitted dose curve at least 0.9, where 1 is the maximum;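 also: activators score as hits since higher reporter transcript over DMSO is fitted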). The conditions noted are these: HepG2 Attagene TRANS GR reporter, mRNA transcription. The procedure, abridged: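 After 24 h incubation with test chemical, transfected HepG2 cells were lysed for RNA; reporter cDNA was amplified, FAM-labelled, HpaI-digested and sized on a capillary analyser. Signal gain relative to DMSO was scored.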

The target of assay [3] is Bile acid receptor (Homo sapiens) (UniProt Q96RI1). In words: ATG_FXR_TRANS: Attagene TRANS-FACTORIAL HepG2 Assay for Farnesoid X Receptor (FXR) (AID 2282979; active = hit-call score of the fitted dose curve at least 0.9, where 1 is the maximum;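 also: hits raise reporter mRNA above DMSO so AC50 marks FXR activation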). The conditions noted are these: HepG2 Attagene TRANS FXR-GAL4 reporter transcription. An outline of the steps: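 Reporter transcripts from transfected HepG2 cells were measured 24 h after dosing, using RT-PCR with capillary electrophoresis of 6-FAM-labelled fragments. The read-out reflects activity of exogenous FXR-Gal4 chimera on GAL4-UAS units, with induction relative to DMSO.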
Bile acid receptor (Homo sapiens), sequence (Q96RI1 whole entry, looked up, the tested form may be a part): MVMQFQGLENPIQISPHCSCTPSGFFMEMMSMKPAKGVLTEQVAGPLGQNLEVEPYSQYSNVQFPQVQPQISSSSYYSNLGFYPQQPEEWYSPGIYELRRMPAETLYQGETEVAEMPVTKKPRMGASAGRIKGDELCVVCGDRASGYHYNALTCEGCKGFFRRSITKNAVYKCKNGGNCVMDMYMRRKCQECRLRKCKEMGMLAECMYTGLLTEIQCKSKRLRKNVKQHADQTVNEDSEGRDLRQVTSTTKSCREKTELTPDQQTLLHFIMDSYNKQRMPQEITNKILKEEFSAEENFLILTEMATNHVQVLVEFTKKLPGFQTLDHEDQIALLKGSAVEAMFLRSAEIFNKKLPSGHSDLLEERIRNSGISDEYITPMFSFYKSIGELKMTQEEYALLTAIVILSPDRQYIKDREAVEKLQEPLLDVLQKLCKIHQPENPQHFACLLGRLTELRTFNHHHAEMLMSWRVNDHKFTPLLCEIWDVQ

Assay [4] has as its target Oxysterols receptor LXR-alpha (Homo sapiens) (UniProt Q13133). In words: ATG_LXRa_TRANS: Attagene TRANS-FACTORIAL HepG2 Assay for human Liver X Receptor alpha (LXRa) (AID 2282980; active = hit-call score of the fitted dose curve at least 0.9, where 1 is the maximum). The conditions noted are these: HepG2 Attagene TRANS reporter, LXRa transactivation. The procedure, abridged: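 Chemical-induced reporter mRNA measured by RT-PCR with fluorescent labelling and capillary electrophoresis after 24 h dosing of transiently transfected HepG2 cells expressing exogenous NR-Gal4 chimeras; increases scored against DMSO baseline.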

The target in assay [5] is Oxysterols receptor LXR-beta (Homo sapiens) (UniProt P55055). In words: ATG_LXRb_TRANS: Attagene TRANS-FACTORIAL HepG2 Assay for human Liver X Receptor beta (LXRb) (AID 2282981; active = hit-call score of the fitted dose curve at least 0.9, where 1 is the maximum). The conditions noted are these: HepG2 Attagene TRANS GAL4-LXRb reporter, mRNA. The procedure, abridged: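 Readout: fluorescent reporter mRNA fragments resolved by capillary electrophoresis after RT-PCR. System: transiently transfected human HepG2, exogenous LXRb-Gal4 chimera driving GAL4-UAS reporter, 24 h dosing. Activity fitted upward against DMSO baseline.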
Oxysterols receptor LXR-beta (Homo sapiens), sequence (P55055 whole entry, looked up, the tested form may be a part): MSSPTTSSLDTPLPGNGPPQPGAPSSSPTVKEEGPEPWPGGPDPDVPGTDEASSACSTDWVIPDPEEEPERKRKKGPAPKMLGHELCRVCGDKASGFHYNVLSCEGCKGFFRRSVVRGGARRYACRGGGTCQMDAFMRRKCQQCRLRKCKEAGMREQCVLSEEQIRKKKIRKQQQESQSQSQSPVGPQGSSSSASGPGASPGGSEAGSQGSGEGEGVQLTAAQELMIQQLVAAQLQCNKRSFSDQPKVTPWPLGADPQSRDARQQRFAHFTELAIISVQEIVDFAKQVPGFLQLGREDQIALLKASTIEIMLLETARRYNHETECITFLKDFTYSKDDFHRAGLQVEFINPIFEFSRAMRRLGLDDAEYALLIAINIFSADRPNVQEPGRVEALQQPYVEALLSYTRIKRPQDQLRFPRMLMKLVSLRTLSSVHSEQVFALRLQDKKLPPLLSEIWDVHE

Assay [6] can be described thus: ATG_M_06_TRANS: Attagene TRANS-FACTORIAL HepG2 Assay for M06 Transcription Factor (Internal Marker) (AID 2282983; active = hit-call score of the fitted dose curve at least 0.9, where 1 is the maximum;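 also: reporter transcript level by RT-PCR then capillary electrophoresis fluorescence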). The conditions noted are these: HepG2 Attagene TRANS M06 internal marker reporter. The procedure, abridged:
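Background-control reporter readout: after 24 h chemical exposure of transiently transfected HepG2 (GAL4-UAS reporter units), mRNA quantified by RT-PCR with fluorescent labeling and capillary electrophoresis. Gain-of-signal fitting against DMSO baseline.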

Assay [7] is described as follows: ATG_M_32_TRANS: Attagene TRANS-FACTORIAL HepG2 Assay for M32 Transcription Factor (Internal Marker) (AID 2282984; active = hit-call score of the fitted dose curve at least 0.9, where 1 is the maximum;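 also: transcript level of a background control reporter unit measured by RT-PCR and capillary electrophoresis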). The conditions noted are these: HepG2 Attagene TRANS M32 internal marker reporter. The procedure, abridged: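 Read-out: fluorescent reporter cDNA fragments resolved by capillary electrophoresis after RT-PCR of total RNA. Transfected HepG2 cells were exposed to chemical for 24 h. Activity scored in the positive direction relative to DMSO.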

Assay [8] concerns the target Transcriptional activator Myb (Homo sapiens) (UniProt P10242). Briefly: ATG_Myb_CIS: Attagene CIS-FACTORIAL HepG2 Assay for human Myeloblastosis (Myb) Proto-Oncogene Transcription Factor (AID 2282986). The conditions noted are these: HepG2 Attagene CIS-FACTORIAL Myb reporter transcription; actives raise or lower the signal. An outline of the steps:
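After 24 h of compound dosing, total RNA from transfected HepG2 cells is reverse-transcribed and the reporter sequences amplified, labeled and separated by capillary electrophoresis. Values come from bidirectional fitting against DMSO.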

Assay [9] has as its target Nuclear respiratory factor 1 (Homo sapiens) (UniProt Q16656). In words: ATG_NRF1_CIS: Attagene CIS-FACTORIAL HepG2 Assay for human Nuclear Respiratory Factor 1 (NRF1) Orphan Gene (AID 2282987). The conditions noted are these: HepG2 NRF1 cis-element reporter, Attagene multiplex; actives raise or lower the signal. The procedure, abridged:
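Measured: fluorescent reporter-specific RT-PCR products from transfected HepG2 cells, separated by capillary electrophoresis. Exposure lasted 24 h. Analysis used bidirectional curve fitting with DMSO as negative control.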

Assay [10] is described as follows: ATG_NFI_CIS: Attagene CIS-FACTORIAL HepG2 Assay for human Nuclear Factor I (NFI) (AID 2282989). The conditions noted are these: HepG2 cis-regulatory reporter, NFI response element transcription; actives raise or lower the signal. The procedure, abridged:
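Reporter transcription driven by endogenous transcription factors in HepG2 cells; 24 h treatment. Quantitation by labelled RT-PCR fragments on capillary electrophoresis, gain- or loss-of-signal relative to DMSO.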

In assay [11] the target is Myc proto-oncogene protein (Homo sapiens) (UniProt P01106). In words: ATG_Myc_CIS: Attagene CIS-FACTORIAL HepG2 Assay for human Myelocytomatosis (Myc) Proto-Oncogene Transcription Factor (AID 2282990). The conditions noted are these: HepG2, Attagene cis-reporter transcription factor activity; actives raise or lower the signal. An outline of the steps: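 Read-out: fluorescent reporter mRNA fragments resolved by capillary electrophoresis after RT-PCR. Human HepG2 liver cells carried transfected cis-element reporter units and were dosed for 24 h. Gain or loss of signal fitted relative to DMSO baseline.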
Myc proto-oncogene protein (Homo sapiens), sequence (P01106 whole entry, looked up, the tested form may be a part): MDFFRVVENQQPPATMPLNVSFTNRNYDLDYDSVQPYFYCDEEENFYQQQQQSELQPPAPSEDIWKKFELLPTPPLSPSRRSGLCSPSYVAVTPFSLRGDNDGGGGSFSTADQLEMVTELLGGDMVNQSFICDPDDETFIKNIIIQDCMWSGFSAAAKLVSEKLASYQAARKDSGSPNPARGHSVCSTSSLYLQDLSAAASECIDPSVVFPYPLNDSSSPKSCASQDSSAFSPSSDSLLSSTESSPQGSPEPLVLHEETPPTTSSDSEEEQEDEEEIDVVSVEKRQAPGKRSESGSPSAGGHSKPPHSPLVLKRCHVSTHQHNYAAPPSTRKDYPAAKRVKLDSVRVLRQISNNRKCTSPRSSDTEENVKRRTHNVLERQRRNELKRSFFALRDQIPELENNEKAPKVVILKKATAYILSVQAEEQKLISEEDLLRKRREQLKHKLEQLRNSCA

A short description of assay [12]: ATG_NRF2_ARE_CIS: Attagene CIS-FACTORIAL HepG2 Assay for human Nuclear Factor Erythroid 2 Related Factor 2 (NFR2) response to Antioxidant Response Elements (ARE) (AID 2282992).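 As to AC50: reporter mRNA level measured by RT-PCR and capillary electrophoresis fluorescence.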 The conditions noted are these: HepG2 Attagene ARE/NRF2 reporter, transcription factor activity; actives raise or lower the signal. An outline of the steps:
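Endogenous transcription factor activity in human liver HepG2 cells is tracked via a cis-element-driven reporter within a multiplexed set. mRNA induction is read by RT-PCR and capillary electrophoresis after 24 h, with DMSO as baseline.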

Assay [13] can be described thus: ATG_Oct_MLP_CIS: Attagene CIS-FACTORIAL HepG2 Assay for human Octamer-Binding Transcription Factor (Oct) (AID 2282993). The conditions noted are these: HepG2 Attagene cis-factorial Oct reporter, mRNA; actives raise or lower the signal. The procedure, abridged: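 Transfected HepG2 cells, 24 h treatment. Reporter mRNA quantified by RT-PCR–capillary electrophoresis; bidirectional fitting against DMSO.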

In assay [14] the target is Cellular tumor antigen p53 (Homo sapiens) (UniProt P04637). Briefly: ATG_p53_CIS: Attagene CIS-FACTORIAL HepG2 Assay for human p53 Transcription Factor (AID 2282994). The conditions noted are these: HepG2 p53 cis-element reporter, Attagene mRNA; actives raise or lower the signal. An outline of the steps:
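Steps: transfect HepG2 with multiplexed cis reporter constructs; dose chemicals 24 h; extract RNA, reverse-transcribe, PCR-amplify reporter sequences; FAM-label, HpaI-digest, resolve fragments by CE. Activity fitted both directions relative to DMSO.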

The nature of assay [15]: BSK_3C_TissueFactor: BioMAP Diversity Plus: 3C Assay for Tissue Factor Biomarker Activity (AID 2282997). The conditions noted are these: BioMAP 3C HUVEC, tissue factor biomarker readout; actives raise or lower the signal. The procedure, abridged: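 Tissue factor on primary human umbilical vein endothelium was read by ELISA 24 h after dosing, gain or loss relative to DMSO. Cytotoxicity ran alongside via SRB (0.1%, TCA-fixed, 560 nm).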

The nature of assay [16]: BSK_3C_uPAR: BioMAP Diversity Plus: 3C Assay for Urokinase-type plasminogen activator receptor (uPAR) Biomarker Activity (AID 2282998). The conditions noted are these: BioMAP 3C HUVEC, uPAR biomarker ELISA; actives raise or lower the signal. The procedure, abridged: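 Readout: ELISA for surface uPAR. System: human umbilical vein endothelial primary cells, 24 h after chemical exposure. Analysis: bidirectional fit, DMSO baseline.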

Assay [17] can be described thus: ATG_GAL4_TRANS: Attagene TRANS-FACTORIAL HepG2 Assay for GAL4 (Internal Marker) (AID 2282976; active = hit-call score of the fitted dose curve at least 0.9, where 1 is the maximum). The conditions noted are these: HepG2 Attagene TRANS GAL4 internal marker reporter. An outline of the steps:
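In transfected human HepG2 liver cells dosed 24 h, GAL4 reporter mRNA serves as a baseline marker. Detection by RT-PCR with fluorescent capillary electrophoresis, activity fitted upward relative to DMSO.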

Assay [18] has as its target Hepatocyte nuclear factor 4-alpha (Homo sapiens) (UniProt P41235). Briefly: ATG_HNF4a_TRANS: Attagene TRANS-FACTORIAL HepG2 Assay for human Hepatocyte Nuclear Factor 4 alpha (HNF4a) (AID 2282982; active = hit-call score of the fitted dose curve at least 0.9, where 1 is the maximum). The conditions noted are these: HepG2 HNF4a transactivation reporter, mRNA readout. The procedure, abridged: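 Transient MRTU transfection of HepG2, 24 h dosing. Readout: reporter mRNA via RT-PCR + capillary electrophoresis, fluorescence; activity fit upward relative to DMSO control.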

The target in assay [19] is Nuclear receptor subfamily 4 group A member 2 (Homo sapiens) (UniProt P43354). In words: ATG_NURR1_TRANS: Attagene TRANS-FACTORIAL HepG2 Assay for human Nuclear Receptor Related Protein 1 (NURR1) (AID 2282985; active = hit-call score of the fitted dose curve at least 0.9, where 1 is the maximum). The conditions noted are these: HepG2 Attagene TRANS reporter, mRNA readout. The procedure, abridged:
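Read-out: reporter mRNA induction by RT-PCR plus capillary electrophoresis with fluorescence detection, after 24 h dosing of transfected HepG2 cells. Exogenous NR-Gal4 chimera activity drives GAL4-UAS reporter; activity fitted upward versus DMSO.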

Each structure is given as a SMILES string. Records with an inconclusive call do not appear. The source holds several records for some structures; these can differ, active in one and inactive in another. The source made the active and inactive calls. The calls were made as follows, unless noted: active = hit-call score of the fitted dose curve at least 0.9, where 1 is the maximum; inactive = score below 0.9.

Oxysterols receptor LXR-alpha (Homo sapiens), sequence (Q13133 whole entry, looked up, the tested form may be a part): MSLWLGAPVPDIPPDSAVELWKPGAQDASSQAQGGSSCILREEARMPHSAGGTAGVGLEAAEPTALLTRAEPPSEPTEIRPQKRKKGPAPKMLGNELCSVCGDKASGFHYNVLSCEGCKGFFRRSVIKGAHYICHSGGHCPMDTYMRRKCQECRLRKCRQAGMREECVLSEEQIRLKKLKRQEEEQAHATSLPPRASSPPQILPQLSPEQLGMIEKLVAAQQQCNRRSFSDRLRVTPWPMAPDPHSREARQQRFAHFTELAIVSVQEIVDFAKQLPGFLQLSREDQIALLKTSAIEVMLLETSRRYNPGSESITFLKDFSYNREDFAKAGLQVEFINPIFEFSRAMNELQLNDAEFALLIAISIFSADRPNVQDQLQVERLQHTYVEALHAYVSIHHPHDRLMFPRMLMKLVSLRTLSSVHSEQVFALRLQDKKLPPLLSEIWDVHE
Cellular tumor antigen p53 (Homo sapiens), sequence (P04637 whole entry, looked up, the tested form may be a part): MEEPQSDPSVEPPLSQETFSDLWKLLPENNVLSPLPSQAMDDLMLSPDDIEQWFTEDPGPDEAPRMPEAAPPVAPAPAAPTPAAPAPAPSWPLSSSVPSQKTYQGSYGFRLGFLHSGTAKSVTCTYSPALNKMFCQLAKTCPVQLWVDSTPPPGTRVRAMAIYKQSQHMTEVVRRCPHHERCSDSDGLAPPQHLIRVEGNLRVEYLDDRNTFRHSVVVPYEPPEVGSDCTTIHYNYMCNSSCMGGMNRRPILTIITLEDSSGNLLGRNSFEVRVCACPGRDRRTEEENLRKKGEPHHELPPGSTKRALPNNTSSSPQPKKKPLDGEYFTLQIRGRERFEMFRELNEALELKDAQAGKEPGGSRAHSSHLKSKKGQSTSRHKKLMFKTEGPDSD
Estrogen-related receptor gamma (Homo sapiens), sequence (P62508 whole entry, looked up, the tested form may be a part): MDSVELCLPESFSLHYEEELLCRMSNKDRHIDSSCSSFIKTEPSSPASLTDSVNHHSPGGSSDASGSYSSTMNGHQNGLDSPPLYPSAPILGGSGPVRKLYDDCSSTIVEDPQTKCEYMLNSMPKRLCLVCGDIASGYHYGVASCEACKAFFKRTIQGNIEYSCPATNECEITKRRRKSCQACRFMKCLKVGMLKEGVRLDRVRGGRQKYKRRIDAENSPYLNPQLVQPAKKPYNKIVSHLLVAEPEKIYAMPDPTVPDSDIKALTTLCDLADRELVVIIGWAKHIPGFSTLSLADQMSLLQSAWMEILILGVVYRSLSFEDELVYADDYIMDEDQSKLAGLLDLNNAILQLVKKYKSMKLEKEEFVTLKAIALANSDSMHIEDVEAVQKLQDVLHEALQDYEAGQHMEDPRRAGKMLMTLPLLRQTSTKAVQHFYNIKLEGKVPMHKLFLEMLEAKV
Transcriptional activator Myb (Homo sapiens), sequence (P10242 whole entry, looked up): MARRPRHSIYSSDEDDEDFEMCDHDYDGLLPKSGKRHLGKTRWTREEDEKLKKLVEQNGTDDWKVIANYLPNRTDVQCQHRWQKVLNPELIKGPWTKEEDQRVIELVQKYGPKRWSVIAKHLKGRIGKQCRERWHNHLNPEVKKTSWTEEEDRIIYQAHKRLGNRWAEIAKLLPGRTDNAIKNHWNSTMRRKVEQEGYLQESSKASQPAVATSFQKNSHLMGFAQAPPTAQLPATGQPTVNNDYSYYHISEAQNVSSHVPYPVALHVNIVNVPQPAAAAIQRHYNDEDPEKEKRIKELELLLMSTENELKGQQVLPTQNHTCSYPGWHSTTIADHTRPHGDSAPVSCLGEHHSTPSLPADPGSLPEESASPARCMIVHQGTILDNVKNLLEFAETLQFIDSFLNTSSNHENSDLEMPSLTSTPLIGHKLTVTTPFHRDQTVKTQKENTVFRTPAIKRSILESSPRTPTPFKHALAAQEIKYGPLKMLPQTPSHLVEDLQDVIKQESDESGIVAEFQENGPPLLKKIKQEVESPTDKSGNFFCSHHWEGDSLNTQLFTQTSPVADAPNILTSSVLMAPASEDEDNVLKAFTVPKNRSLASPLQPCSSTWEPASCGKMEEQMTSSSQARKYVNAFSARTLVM
Nuclear respiratory factor 1 (Homo sapiens), sequence (Q16656 whole entry, looked up): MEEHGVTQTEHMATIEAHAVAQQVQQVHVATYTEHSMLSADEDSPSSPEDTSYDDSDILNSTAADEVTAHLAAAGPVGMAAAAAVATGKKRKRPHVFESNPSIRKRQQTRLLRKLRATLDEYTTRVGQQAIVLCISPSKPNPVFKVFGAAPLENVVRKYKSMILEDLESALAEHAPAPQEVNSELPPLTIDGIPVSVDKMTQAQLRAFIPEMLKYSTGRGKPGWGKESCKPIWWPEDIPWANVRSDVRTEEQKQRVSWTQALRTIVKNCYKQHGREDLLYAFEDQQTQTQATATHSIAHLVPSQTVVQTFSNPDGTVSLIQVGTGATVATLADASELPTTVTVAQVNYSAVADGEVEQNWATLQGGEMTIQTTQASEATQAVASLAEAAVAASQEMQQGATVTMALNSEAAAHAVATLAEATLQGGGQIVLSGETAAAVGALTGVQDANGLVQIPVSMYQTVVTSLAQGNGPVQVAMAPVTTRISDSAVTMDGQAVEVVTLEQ
Hepatocyte nuclear factor 4-alpha (Homo sapiens), sequence (P41235 whole entry, looked up): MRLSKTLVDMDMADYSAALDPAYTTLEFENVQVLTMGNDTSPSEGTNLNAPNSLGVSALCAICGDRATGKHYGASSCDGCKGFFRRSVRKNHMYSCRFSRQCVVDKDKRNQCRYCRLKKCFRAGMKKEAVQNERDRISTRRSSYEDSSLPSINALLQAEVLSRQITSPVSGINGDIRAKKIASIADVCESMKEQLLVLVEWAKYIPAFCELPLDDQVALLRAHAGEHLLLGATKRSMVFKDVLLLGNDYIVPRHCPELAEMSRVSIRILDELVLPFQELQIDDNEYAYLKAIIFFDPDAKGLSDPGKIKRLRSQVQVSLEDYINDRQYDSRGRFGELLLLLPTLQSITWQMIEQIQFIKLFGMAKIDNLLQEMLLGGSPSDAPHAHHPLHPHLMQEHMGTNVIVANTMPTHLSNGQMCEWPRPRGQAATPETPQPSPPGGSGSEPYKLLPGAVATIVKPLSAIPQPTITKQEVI
Nuclear receptor subfamily 4 group A member 2 (Homo sapiens), sequence (P43354 whole entry, looked up, the tested form may be a part): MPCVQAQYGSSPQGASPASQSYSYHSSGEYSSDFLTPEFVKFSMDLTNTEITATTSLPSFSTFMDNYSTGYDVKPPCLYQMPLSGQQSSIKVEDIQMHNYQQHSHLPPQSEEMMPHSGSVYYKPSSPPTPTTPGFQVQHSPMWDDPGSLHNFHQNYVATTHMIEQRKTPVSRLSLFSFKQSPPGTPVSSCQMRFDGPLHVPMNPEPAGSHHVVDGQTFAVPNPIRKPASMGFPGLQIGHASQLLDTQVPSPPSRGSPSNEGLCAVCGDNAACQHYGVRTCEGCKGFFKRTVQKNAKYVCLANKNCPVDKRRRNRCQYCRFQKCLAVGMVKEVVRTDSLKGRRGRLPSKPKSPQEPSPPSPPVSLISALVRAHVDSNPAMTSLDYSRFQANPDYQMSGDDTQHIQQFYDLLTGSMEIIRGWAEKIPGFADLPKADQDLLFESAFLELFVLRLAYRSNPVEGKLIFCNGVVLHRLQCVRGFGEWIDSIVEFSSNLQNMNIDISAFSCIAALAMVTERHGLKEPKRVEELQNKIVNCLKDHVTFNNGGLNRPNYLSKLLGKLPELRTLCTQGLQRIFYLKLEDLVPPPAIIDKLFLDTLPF

In the case of `CC1COC(Cn2cncn2)(c2ccc(Oc3ccc(Cl)cc3)cc2Cl)O1` (stereo not given), the compound was called inactive in [1], in assay [2], in assay [3], in [4], in [5] and in assay [6]. Besides, the outcome in [7], in assay [8], in [9], in [10], in assay [11] and in assay [14] was inactive. In addition, the AC50 in [12] is 1.88 µM (active); in assay [13] it was 2.45 µM (active); in assay [15], 31.5 µM (active); in assay [16], 28.4 µM (active).

In the case of `CC(C)(C)c1ccc(CSc2cnn(C(C)(C)C)c(=O)c2Cl)cc1`, the compound was classed as inactive in assay [17], in assay [1], in [2], in assay [4], in assay [5] and in assay [18]. Further, the compound was called inactive in assay [6], in assay [7], in [19], in assay [8], in assay [10] and in [11]. For the same compound, the result in [14] and in assay [15] was inactive. In addition, the concentration at half-maximal activity (AC50) in assay [9] is 19.1 µM (active); in [12] it was 0.0912 µM (active); in [13] it was 0.024 µM (active); in assay [16], 8.48 µM (active).

Turning to `N#Cc1nn(-c2c(Cl)cc(C(F)(F)F)cc2Cl)c(N)c1S(=O)C(F)(F)F` (stereo not given), the call in assay [17], in [1], in [3], in assay [4], in assay [5] and in [18] was inactive. Also, the call in assay [6], in assay [7], in assay [8], in [9], in [10] and in assay [11] was inactive. Moreover, the compound was classed as inactive in [12], in assay [13], in assay [14] and in [15]. The half-maximal activity concentration (AC50) in assay [4] was 18.5 µM (active); in assay [5] it was 11.7 µM (active); in assay [12], 5.51 µM (active); in assay [13], 10.2 µM (active); in assay [16], 22 µM (active).

The record behind these values is PubChem BioAssay (EPA / NIEHS).
